Paper PMC12529666, “Dysregulation of AGO2-miRNA dynamics underlies the AGO2-associated Lessel–Kreienkamp syndrome”

B1: GTGTTTCG (ssRNA)
RNA 1: GAGUUCUACAGUCCGACGAUCCCAACGUGUUUCGCACCUGGAAUUCUCGGGUGCCAA
RNA 2: UGGAGUGUGACAAUGGUGUUUG
DNA 1: GATCGTCGGACTGTAGAACTC
DNA 2: TTGGCACCCGAGAATTCCA
modifications: constant regions annealed to DNA blockers; guide miR-122 5' phosphate
B2: GTGTTCTA (ssRNA)
RNA 1: GAGUUCUACAGUCCGACGAUCCCAACGUGUUCUACACCUGGAAUUCUCGGGUGCCAA
RNA 2: UGGAGUGUGACAAUGGUGUUUG
DNA 1: GATCGTCGGACTGTAGAACTC
DNA 2: TTGGCACCCGAGAATTCCA
modifications: constant regions annealed to DNA blockers; guide miR-122 5' phosphate
B3: ACGTCCCG (ssRNA)
RNA 1: GAGUUCUACAGUCCGACGAUCCCAACACGUCCCGCACCUGGAAUUCUCGGGUGCCAA
RNA 2: UGGAGUGUGACAAUGGUGUUUG
DNA 1: GATCGTCGGACTGTAGAACTC
DNA 2: TTGGCACCCGAGAATTCCA
modifications: constant regions annealed to DNA blockers; guide miR-122 5' phosphate
B4: ACGCCCTG (ssRNA)
RNA 1: GAGUUCUACAGUCCGACGAUCCCAACACGCCCUGCACCUGGAAUUCUCGGGUGCCAA
RNA 2: UGGAGUGUGACAAUGGUGUUUG
DNA 1: GATCGTCGGACTGTAGAACTC
DNA 2: TTGGCACCCGAGAATTCCA
modifications: constant regions annealed to DNA blockers; guide miR-122 5' phosphate
B5: GTATTTCG (ssRNA)
RNA 1: GAGUUCUACAGUCCGACGAUCCCAACGUAUUUCGCACCUGGAAUUCUCGGGUGCCAA
RNA 2: UGGAGUGUGACAAUGGUGUUUG
DNA 1: GATCGTCGGACTGTAGAACTC
DNA 2: TTGGCACCCGAGAATTCCA
modifications: constant regions annealed to DNA blockers; guide miR-122 5' phosphate
B6: ACGTTTCG (ssRNA)
RNA 1: GAGUUCUACAGUCCGACGAUCCCAACACGUUUCGCACCUGGAAUUCUCGGGUGCCAA
RNA 2: UGGAGUGUGACAAUGGUGUUUG
DNA 1: GATCGTCGGACTGTAGAACTC
DNA 2: TTGGCACCCGAGAATTCCA
modifications: constant regions annealed to DNA blockers; guide miR-122 5' phosphate
B7: GCATTCTG (ssRNA)
RNA 1: GAGUUCUACAGUCCGACGAUCCCAACGCAUUCUGCACCUGGAAUUCUCGGGUGCCAA
RNA 2: UGGAGUGUGACAAUGGUGUUUG
DNA 1: GATCGTCGGACTGTAGAACTC
DNA 2: TTGGCACCCGAGAATTCCA
modifications: constant regions annealed to DNA blockers; guide miR-122 5' phosphate
B8: GTGTCCCG (ssRNA)
RNA 1: GAGUUCUACAGUCCGACGAUCCCAACGUGUCCCGCACCUGGAAUUCUCGGGUGCCAA
RNA 2: UGGAGUGUGACAAUGGUGUUUG
DNA 1: GATCGTCGGACTGTAGAACTC
DNA 2: TTGGCACCCGAGAATTCCA
modifications: constant regions annealed to DNA blockers; guide miR-122 5' phosphate
B9: ATGCTCTG (ssRNA)
RNA 1: GAGUUCUACAGUCCGACGAUCCCAACAUGCUCUGCACCUGGAAUUCUCGGGUGCCAA
RNA 2: UGGAGUGUGACAAUGGUGUUUG
DNA 1: GATCGTCGGACTGTAGAACTC
DNA 2: TTGGCACCCGAGAATTCCA
modifications: constant regions annealed to DNA blockers; guide miR-122 5' phosphate
B10: ACGCTTTG (ssRNA)
RNA 1: GAGUUCUACAGUCCGACGAUCCCAACACGCUUUGCACCUGGAAUUCUCGGGUGCCAA
RNA 2: UGGAGUGUGACAAUGGUGUUUG
DNA 1: GATCGTCGGACTGTAGAACTC
DNA 2: TTGGCACCCGAGAATTCCA
modifications: constant regions annealed to DNA blockers; guide miR-122 5' phosphate
B11: GTACCCTG (ssRNA)
RNA 1: GAGUUCUACAGUCCGACGAUCCCAACGUACCCUGCACCUGGAAUUCUCGGGUGCCAA
RNA 2: UGGAGUGUGACAAUGGUGUUUG
DNA 1: GATCGTCGGACTGTAGAACTC
DNA 2: TTGGCACCCGAGAATTCCA
modifications: constant regions annealed to DNA blockers; guide miR-122 5' phosphate
B12: GCACTTTG (ssRNA)
RNA 1: GAGUUCUACAGUCCGACGAUCCCAACGCACUUUGCACCUGGAAUUCUCGGGUGCCAA
RNA 2: UGGAGUGUGACAAUGGUGUUUG
DNA 1: GATCGTCGGACTGTAGAACTC
DNA 2: TTGGCACCCGAGAATTCCA
modifications: constant regions annealed to DNA blockers; guide miR-122 5' phosphate

Each binder was assayed against AGO2 L192P (Homo sapiens, UniProt Q9UKV8 1-859, L192P;S387D;S824A;S828D;S831D;S834A) (assay: RNA Bind-n-Seq (nitrocellulose filter binding and sequencing); miR-122 guide loaded in AGO2; 60 min incubation; 30 mM Tris pH 8.0, 100 mM potassium acetate, 2 mM magnesium acetate, 0.5 mM TCEP, 0.005% NP-40, 0.01 mg/ml yeast tRNA; 3 nM AGO2-miR-122, 100 nM RNA library; 60; high values mean tight binding). Settings: protein: recombinant; tags: His6 (N-terminal, pFastBac HTA).
Summary of the method: (§1)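 His-tagged AGO2 was expressed in Sf9 insect cells by baculovirus, loaded with a synthetic guide RNA, and purified by Ni-NTA and a biotinylated capture oligo. Bound RNA was extracted, reverse-transcribed, barcode-amplified and Illumina-sequenced. Fold enrichment is each sequence's read fraction divided by its input-library read fraction.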

Sequence of AGO2 L192P (Q9UKV8 whole entry L192P/S387D/S824A/S828D/S831D/S834A): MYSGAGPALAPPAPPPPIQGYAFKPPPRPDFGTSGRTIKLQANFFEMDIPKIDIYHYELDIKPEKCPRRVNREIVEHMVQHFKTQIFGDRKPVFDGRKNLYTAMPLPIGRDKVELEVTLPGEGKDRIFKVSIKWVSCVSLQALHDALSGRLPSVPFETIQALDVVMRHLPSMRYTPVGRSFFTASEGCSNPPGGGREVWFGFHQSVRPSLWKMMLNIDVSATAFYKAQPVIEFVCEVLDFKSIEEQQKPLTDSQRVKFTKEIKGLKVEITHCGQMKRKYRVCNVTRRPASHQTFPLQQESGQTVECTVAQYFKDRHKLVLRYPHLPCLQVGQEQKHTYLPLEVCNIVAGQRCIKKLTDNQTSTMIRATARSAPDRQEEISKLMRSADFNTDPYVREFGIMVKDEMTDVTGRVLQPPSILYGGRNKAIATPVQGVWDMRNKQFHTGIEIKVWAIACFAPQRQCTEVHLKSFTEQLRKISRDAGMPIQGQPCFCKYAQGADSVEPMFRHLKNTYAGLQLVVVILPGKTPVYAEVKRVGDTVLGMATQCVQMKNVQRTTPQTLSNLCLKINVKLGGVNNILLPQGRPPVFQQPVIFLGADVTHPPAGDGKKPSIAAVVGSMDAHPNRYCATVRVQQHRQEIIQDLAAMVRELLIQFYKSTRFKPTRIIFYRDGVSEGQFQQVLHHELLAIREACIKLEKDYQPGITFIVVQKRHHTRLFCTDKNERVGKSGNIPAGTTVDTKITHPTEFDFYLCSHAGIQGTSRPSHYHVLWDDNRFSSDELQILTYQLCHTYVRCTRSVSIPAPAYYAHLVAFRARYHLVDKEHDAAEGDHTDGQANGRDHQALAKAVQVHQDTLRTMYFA

Binder	binding signal
B1	0.36 fold enrichment over input
B2	0.435 fold enrichment over input
B3	0.332 fold enrichment over input
B4	0.4 fold enrichment over input
B5	0.381 fold enrichment over input
B6	0.338 fold enrichment over input
B7	0.359 fold enrichment over input
B8	0.344 fold enrichment over input
B9	0.376 fold enrichment over input
B10	0.36 fold enrichment over input
B11	0.344 fold enrichment over input
B12	0.325 fold enrichment over input

The binders below were run against AGO2 A367P (Homo sapiens, UniProt Q9UKV8 1-859, A367P;S387D;S824A;S828D;S831D;S834A) in the same assay as above. Settings: protein: recombinant; tags: His6 (N-terminal, pFastBac HTA).
Summary of the method: as §1

Sequence of AGO2 A367P (Q9UKV8 whole entry A367P/S387D/S824A/S828D/S831D/S834A): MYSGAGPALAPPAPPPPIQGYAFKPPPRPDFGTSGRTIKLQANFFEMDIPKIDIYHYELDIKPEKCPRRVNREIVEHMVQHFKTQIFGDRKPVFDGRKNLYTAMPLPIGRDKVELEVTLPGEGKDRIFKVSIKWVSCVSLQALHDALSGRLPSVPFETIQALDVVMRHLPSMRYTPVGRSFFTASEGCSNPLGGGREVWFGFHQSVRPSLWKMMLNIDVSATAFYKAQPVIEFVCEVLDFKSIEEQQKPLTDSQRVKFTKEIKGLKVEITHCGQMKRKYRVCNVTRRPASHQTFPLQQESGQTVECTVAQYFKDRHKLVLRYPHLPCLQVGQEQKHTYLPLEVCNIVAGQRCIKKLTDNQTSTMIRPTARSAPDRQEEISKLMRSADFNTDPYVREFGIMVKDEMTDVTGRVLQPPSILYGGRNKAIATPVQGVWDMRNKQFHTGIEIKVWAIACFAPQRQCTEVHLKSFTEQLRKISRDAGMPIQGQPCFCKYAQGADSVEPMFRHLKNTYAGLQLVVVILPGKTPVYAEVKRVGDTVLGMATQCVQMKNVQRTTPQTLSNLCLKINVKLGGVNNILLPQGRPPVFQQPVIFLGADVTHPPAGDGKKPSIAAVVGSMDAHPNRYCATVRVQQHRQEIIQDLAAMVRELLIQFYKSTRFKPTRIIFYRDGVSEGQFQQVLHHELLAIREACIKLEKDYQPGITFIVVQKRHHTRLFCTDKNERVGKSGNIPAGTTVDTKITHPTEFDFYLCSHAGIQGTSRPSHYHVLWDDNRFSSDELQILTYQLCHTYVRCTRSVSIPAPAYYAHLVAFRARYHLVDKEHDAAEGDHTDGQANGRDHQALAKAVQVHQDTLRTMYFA

Binder	binding signal
B1	0.133 fold enrichment over input
B2	0.156 fold enrichment over input
B3	0.141 fold enrichment over input
B4	0.147 fold enrichment over input
B5	0.127 fold enrichment over input
B6	0.13 fold enrichment over input
B7	0.137 fold enrichment over input
B8	0.126 fold enrichment over input
B9	0.14 fold enrichment over input
B10	0.134 fold enrichment over input
B11	0.129 fold enrichment over input
B12	0.126 fold enrichment over input

The binders below were run against AGO2 T357M (Homo sapiens, UniProt Q9UKV8 1-859, T357M;S387D;S824A;S828D;S831D;S834A) in the same assay as above. Settings: protein: recombinant; tags: His6 (N-terminal, pFastBac HTA).
Summary of the method: as §1

Sequence of AGO2 T357M (Q9UKV8 whole entry T357M/S387D/S824A/S828D/S831D/S834A): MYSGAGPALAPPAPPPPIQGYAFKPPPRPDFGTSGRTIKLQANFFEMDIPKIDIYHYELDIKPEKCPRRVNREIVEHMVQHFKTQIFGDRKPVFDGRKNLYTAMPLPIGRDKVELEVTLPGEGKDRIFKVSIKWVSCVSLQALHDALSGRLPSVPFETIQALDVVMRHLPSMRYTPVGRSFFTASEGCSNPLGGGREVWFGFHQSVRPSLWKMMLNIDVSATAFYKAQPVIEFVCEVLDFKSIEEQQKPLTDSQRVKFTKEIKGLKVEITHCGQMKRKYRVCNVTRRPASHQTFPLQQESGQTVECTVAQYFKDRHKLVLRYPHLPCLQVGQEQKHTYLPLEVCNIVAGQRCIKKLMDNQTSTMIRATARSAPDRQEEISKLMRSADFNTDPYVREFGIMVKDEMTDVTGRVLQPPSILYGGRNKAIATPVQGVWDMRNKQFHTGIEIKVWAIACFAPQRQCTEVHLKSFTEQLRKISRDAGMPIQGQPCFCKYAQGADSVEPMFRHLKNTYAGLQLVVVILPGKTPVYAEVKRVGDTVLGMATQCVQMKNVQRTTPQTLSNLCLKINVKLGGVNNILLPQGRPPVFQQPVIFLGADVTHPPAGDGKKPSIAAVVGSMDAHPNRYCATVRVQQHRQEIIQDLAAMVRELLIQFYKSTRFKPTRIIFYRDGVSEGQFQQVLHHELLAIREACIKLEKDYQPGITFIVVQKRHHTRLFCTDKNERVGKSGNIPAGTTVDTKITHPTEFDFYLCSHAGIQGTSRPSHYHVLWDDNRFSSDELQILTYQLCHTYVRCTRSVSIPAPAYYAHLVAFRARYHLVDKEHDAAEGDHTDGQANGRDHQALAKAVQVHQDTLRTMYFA

Binder	binding signal
B1	0.483 fold enrichment over input
B2	0.531 fold enrichment over input
B3	0.443 fold enrichment over input
B4	0.519 fold enrichment over input
B5	0.515 fold enrichment over input
B6	0.445 fold enrichment over input
B7	0.44 fold enrichment over input
B8	0.447 fold enrichment over input
B9	0.486 fold enrichment over input
B10	0.52 fold enrichment over input
B11	0.483 fold enrichment over input
B12	0.452 fold enrichment over input
